Each structure is given as a SMILES string. The campaign covered roughly 420,000 compounds. About 64,000 (15%) were called active. Roughly 27% stayed inconclusive and do not appear here. Calls follow the shape of the dose curve; as a rule, active = well fitted inhibition curve with a large enough effect; inconclusive = small, poorly fitted or top-dose-only effect; inactive = flat fitted curve, though single readings scatter. The list is a sample of the results. Entries that show only a call come without a potency.
Potency is read from the fitted curve at half-maximal effect.

This assay is described as follows: qHTS for Inhibitors of human tyrosyl-DNA phosphodiesterase 1 (TDP1): qHTS in cells in absence of CPT. Also: nearly all actives have a fitted effect of over 55% in size. The following applies: DT40 Tdp1-/- hTDP1 cells, no CPT, ATP luminescence, 48 h; activity change, negative = growth inhibition: at 46.2 µM (top of the series). In a few lines: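 Readout: luminescence from CellTiter-Glo after 30 min in the dark at RT. Cells: DT40 Tdp1-/- with stable hTDP1, 400/well. Exposure: compounds alone, ≥48 hr, 37 °C.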
On to `CC(C)=CCC/C(C)=C/CC/C(C)=C/CC/C(C)=C/CO`, for which the Potency entry was “inactive”.

Turning to `COC(=O)c1ccccc1NC(=O)c1ccccc1NS(C)(=O)=O`, the Potency result was “inactive”.

On to `COc1cccc(NC(=O)c2ccc(S(=O)(=O)N(C)C)cc2)c1`, for which the Potency result is “inactive”.

Regarding `CCN1CCN(C(=O)Cn2nc(C)n3c(cc4c(OC)cccc43)c2=O)CC1`, the Potency entry was “inactive”.

With `O=C(Nc1ccccc1)OCc1cc(-c2ccc(Cl)cc2)on1`, the Potency result was “inactive”.

Turning to `COc1cc(Nc2nc(-c3ccc(OC)c(OC)c3)nc3ccccc23)cc(OC)c1`, the Potency is 2.06 µM (active).

`COc1ccc(C2c3ccc(O)cc3Oc3ncn(CCCO)c(=N)c32)cc1OC` (centres undefined): the Potency entry was “inactive”.

Consider `COCCNC(=O)CN1C(=O)CSc2ncccc21`, for which the Potency result was “inactive”.

`CC(C)CNC(=O)C1(C)CCCN1C(=O)CSc1ccccc1` (centres undefined): the Potency entry is “inactive”.

`COCCCn1c(SCC(=O)Nc2oc(C)c3c(C)n[nH]c(=O)c23)nc2sc3c(c2c1=O)CCC3`: the Potency result was “inactive”.

On to `COc1ccc(CCN=C2SCC(=O)N2C)cc1OC`, for which the Potency result is “inactive”.

With `Cc1c(NC(=S)Nc2ccccc2)c(=O)n(-c2ccccc2)n1C`, the Potency entry is “inactive”.

`COc1ccc(C)cc1Nc1nc(-c2c(C)[nH]c3ccccc23)cs1`: the Potency result is “inactive”.

For the compound `Cc1ccc2c(c1)N(CC(=O)N1CCC(O)CC1)C(=O)CO2`, the Potency result was “inactive”.

In the case of `COc1ccc(C(=O)C2CCCN(S(=O)(=O)c3cccc(C)c3)C2)c(C)c1` (centres undefined), the Potency is 18.4 µM (active).

Regarding `COc1ccc(C(=O)NC2=NCCS2)c(OC)c1`, the Potency result is “inactive”.

For `CCC(C)n1[nH]c(=O)cc1N` (centres undefined), the Potency entry was “inactive”.

As for `OCC1(CCOc2ccccc2)CCN(Cc2cn[nH]c2-c2ccccc2)CC1`, the Potency entry is “inactive”.

Consider `CC(C)(C)c1ccc(Oc2ccc(N)cc2)cc1`, for which the Potency entry is “inactive”.

`COc1ccc(NC(=O)CCn2ccnc2)c(OC)c1`: the Potency entry is “inactive”.

As to `CC(NC(=O)COC(=O)c1cc(=O)[nH]c2ccccc12)c1ccccc1` (centres undefined), the Potency entry was “inactive”.

For the compound `Cc1cc(NC(=O)CCC(=O)N(CC(=O)NCC2CCCO2)c2ccccc2C)no1` (centres undefined), the Potency entry is “inactive”.

In the case of `O=C(O)c1ccccc1-c1ccccc1C(=O)NCc1cccnc1`, the Potency entry is “inactive”.

Consider `O=C(COc1ccccc1F)Nc1nc(-c2ccccn2)cs1`, for which the Potency was 4.61 µM (active).

Consider `O=C(NC(c1ccccc1)c1ccccc1)N1CCN(CCO)CC1`, for which the Potency entry was “inactive”.

For `COc1cccc(CNC(=O)c2ccc3c(Cl)c4c(nc3c2)CCCC4)c1`, the Potency was 23.1 µM (active).

As for `O=C(c1cccc(Cl)c1)N1CCN(Cc2ccccc2)CC1`, the Potency entry was “inactive”.

For `CC1CSc2nnc(CCc3ccccc3)n21` (centres undefined), the Potency result was “inactive”.

In the case of `COc1ccccc1NC1=NC2(CCCC2)N=C(N)N1`, the Potency result is “inactive”.

For the compound `Cc1cc(C)cc(N(CCC#N)C(=O)CN2C(=O)NC3(CCCC3)C2=O)c1`, the Potency entry is “inactive”.

For `CCOC(=O)c1c(C)[nH]c(C(=O)OCC(=O)N2CCCC2=O)c1C`, the Potency result is “inactive”.

In the case of `Cn1c(SCc2ccc(F)cc2)nnc1-c1ccncc1`, the Potency entry was “inactive”.

Consider `CCCN1CCN(CCCNC(=O)c2ccc3nc(Cc4ccccc4)oc3c2)CC1`, for which the Potency result was “inactive”.

`O=C(Nc1cccc(-c2nc3ccccc3o2)c1)c1cccc(Br)c1`: the Potency was 20.6 µM (active).

For the compound `NC(=O)Cn1nc([N+](=O)[O-])nc1Oc1ccc(Br)cc1`, the Potency result was “inactive”.

Regarding `Cc1cccc(N)c1SC1CCCCC1O` (centres undefined), the Potency entry is “inactive”.

In the case of `O=C(O)CSCC(=O)Nc1cccc(C(F)(F)F)c1`, the Potency result is “inactive”.

On to `C[C@H](NC(=O)c1nc[nH]c1C(=O)NCC(=O)OC(C)(C)C)c1ccccc1`, for which the Potency entry was “inactive”.

`CN1CCN(c2ccc(S(=O)(=O)N3CCOCC3)cc2NC(=O)CCc2ccccc2)CC1`: the Potency entry was “inactive”.

Take `Cc1ccccc1-c1nc(N(C)Cc2ccco2)c2ccccc2n1`: the Potency result is “inactive”.

As for `CCOc1ccc(CC(=O)NCCc2csc3nc(-c4ccccc4F)nn23)cc1`, the Potency result is “inactive”.

As to `COc1cc(OC)cc(C(=O)Nc2ccc3nc(Nc4cccc(C(F)(F)F)c4)cc(C)c3c2)c1`, the Potency is 5.8 µM (active).

`CCC(=O)N(CCc1ccccc1)Cc1cc2cc(C)ccc2[nH]c1=O`: the Potency result was “inactive”.

On to `O=C(OCc1nnc(-c2ccccc2)o1)c1cc(=O)[nH]c2ccccc12`, for which the Potency result is “inactive”.

As for `COC(C[C@@H](O)[C@H](C)[C@H](O)COCc1ccccc1)OC`, the Potency entry is “inactive”.

As to `CC(Oc1ccc(Cl)cc1)C(=O)OCC(=O)Nc1ncc(Cl)cc1Cl` (centres undefined), the Potency entry was “inactive”.

For the compound `CCCS(=O)(=O)N1CCN=C1SCc1cccc(F)c1`, the Potency result was “inactive”.

Turning to `COC(=O)c1sc(NC(=O)c2csc3c2CCCC3)nc1C`, the Potency was 23.1 µM (active).

Turning to `O=C(O)c1ccccc1NC(=O)c1ccccc1-c1ccccc1C(=O)O`, the Potency entry was “inactive”.

Regarding `CCCCCC(=O)N1C[C@H](O)[C@@H](n2cc(COC(=O)c3ccccc3)nn2)C[C@@H]1c1ccc(C)cc1`, the Potency was 0.82 µM (active).

Turning to `CCC(=O)Nc1ccc(C(=O)Nc2cccc(OC)c2)cc1`, the Potency entry was “inactive”.

With `CCOc1ccc(C(=O)NCCCN2CCCC2=O)cc1`, the Potency entry was “inactive”.

For the compound `CCOc1ccc(Nc2nc(Cc3nnc(SCC(=O)NC4CCCC4)n3C)cs2)cc1`, the Potency entry is “inactive”.

`N#CC1=C(N)N(c2ccc(F)cc2)C(=O)C1`: the Potency entry is “inactive”.

With `O=C(CN1C(=O)NC2(CCCCCC2)C1=O)Nc1ccc([N+](=O)[O-])cc1`, the Potency was 18.4 µM (active).

Consider `COc1cc(CNC2CCCC2)c(Br)cc1OCc1ccccc1`, for which the Potency was 16.4 µM (active).

With `CC1CCC2(CC1)NC(=O)N(CC(=O)c1cccn1C)C2=O` (centres undefined), the Potency entry is “inactive”.

Consider `COc1cccc(C(=O)n2ccc(-c3cccs3)n2)c1`, for which the Potency entry is “inactive”.

As to `COc1cccc(C(O)c2nc3ccccc3n2C)c1` (centres undefined), the Potency result was “inactive”.

For the compound `Cc1ccc(Cc2nc(-c3cccc(C)c3)no2)cc1`, the Potency entry was “inactive”.

Take `COc1cc(/C=C/C(=O)O)cc(S(=O)(=O)Nc2ccccc2C(=O)NCCc2ccccc2)c1OC`: the Potency result is “inactive”.

Turning to `Cc1cc(NC(=O)COC(=O)c2ccc(F)c(S(=O)(=O)N3CCOCC3)c2)no1`, the Potency result was “inactive”.

Turning to `CCCCCCC(=O)Nc1nc(C)c(-c2csc(Nc3cccc(OC)c3)n2)s1`, the Potency was 16.4 µM (active).

On to `CCn1cc(/C=C(\NC(=O)c2ccc(C)cc2)C(=O)NCCN2CCOCC2)c2ccccc21`, for which the Potency result was “inactive”.

As to `Cc1cc(F)ccc1NC(=S)NCCc1ccccc1`, the Potency result was “inactive”.

Turning to `Cn1nccc1C(=O)NC1CCCc2c1cnn2-c1ccccc1F` (centres undefined), the Potency was 2.06 µM (active).

Turning to `O=C(CSc1n[nH]c(-c2ccccc2)n1)N1CCCCC1`, the Potency result was “inactive”.

Turning to `COc1ccc(N2CCN(C(=O)c3cn(C)c4ccc(S(=O)(=O)N5CCOCC5)cc4c3=O)CC2)cc1`, the Potency entry is “inactive”.

Turning to `O=C(NCc1ccco1)c1nc2ncccn2n1`, the Potency entry is “inactive”.

As for `COC(=O)c1c(NC(=O)C(=O)N2CCCCC2)sc2c1CC(C)(C)OC2`, the Potency entry was “inactive”.

Consider `COc1ccc([N+](=O)[O-])cc1NC(=O)CC1SC(=Nc2cccc(C)c2C)N(/N=C(\C)c2ccc(C)cc2)C1=O` (centres undefined), for which the Potency entry is “inactive”.

With `CN(C)c1ccc(/C=N\S(=O)(=O)c2ccccc2)cc1`, the Potency result was “inactive”.

As for `COc1cc2c(cc1OC)CC(=O)N(CCCN(C)C[C@H]1Cc3cc(OC)c(OC)cc31)CC2`, the Potency result was “inactive”.

With `CCN(CC)CCNC(=O)CCCCCn1c(=O)[nH]c2cc(C(=O)OC)ccc2c1=O`, the Potency result was “inactive”.

On to `COc1ccc(C(C)NC(=O)C2CCCC2)cc1` (centres undefined), for which the Potency entry was “inactive”.

For `Cc1ccc(C(=O)Nc2ccc(C(=O)O)cc2)cc1S(=O)(=O)Nc1ccccc1`, the Potency result is “inactive”.

With `CC1(C(=O)NS(=O)(=O)c2ccc3ccccc3c2)CCN1C(=O)C1(c2ccc(Cl)cc2)CCC1` (centres undefined), the Potency entry was “inactive”.

As to `CCN1C(=O)[C@H]2[C@@H](c3ccc(C)cc3)N3C(=O)N(c4cccc(Br)c4)C(=O)[C@@]3(CC)[C@H]2C1=O`, the Potency entry was “inactive”.

Consider `Nc1nnc(C2CCCC2)s1`, for which the Potency result was “inactive”.

As for `Cc1ccccc1Nc1nc(-c2cccnc2)cs1`, the Potency result is “inactive”.

`CC1=C(c2ccc(C)cc2)S(=O)(=O)NC1=NCCCN1CCN(c2cc(C)ccc2C)CC1`: the Potency was 3.66 µM (active).

As for `CNS(=O)(=O)c1cccc(C(=O)NCC2CCCCC2)c1`, the Potency result was “inactive”.

Regarding `Cc1onc(-c2ccccc2Cl)c1C(=O)OCc1nnc(-c2ccccc2)o1`, the Potency was 23.1 µM (active).

On to `CCCCC/C=C/C1=CC(=O)C[C@H](c2ccc(Cl)cc2)C1`, for which the Potency result was “inactive”.

Consider `Cc1ccc(N2C(=O)CN=C2Nc2nc(C)cc(C)n2)cc1`, for which the Potency result was “inactive”.

For `COc1cc(CNCc2ccc(OC)c3ccccc23)cc(OC)c1OC`, the Potency was 11.6 µM (active).

For `Cc1ccccc1NC(=O)CCOc1ccccc1`, the Potency result was “inactive”.

For the compound `O=C(Cn1cnc2c(oc3ccccc32)c1=O)Nc1ccc(OC(F)(F)F)cc1`, the Potency result was “inactive”.

Consider `CCCn1c2ccccc2c2cnn(CC(=O)NCC3CCN(Cc4ccc(C)cc4)CC3)c(=O)c21`, for which the Potency was 10.3 µM (active).

Turning to `COc1cccc(CN2CCC3(CC2)c2ccccc2[C@@H](NC(=O)c2ccccc2OC)[C@@H]3O)c1`, the Potency was 16.4 µM (active).

With `CCc1c(C)sc(NC(=O)/C=C/c2ccc3c(c2)OCO3)c1C(=O)OC`, the Potency result is “inactive”.

For `Cc1nnc(NC(=O)CCCOc2ccccc2)s1`, the Potency entry was “inactive”.

As to `Cc1cccc(-c2nc(Nc3ccc(O)cc3)c3ccccc3n2)c1`, the Potency is 20.6 µM (active).

For the compound `CC[C@@H]1CCCCc2ccccc2[C@@H](C(=O)C[C@H](O)CC(C)=O)OC1=O`, the Potency result is “inactive”.

Consider `Cc1cccc(CS(=O)(=O)c2ncc(Cl)c(C(=O)Nc3ccc(F)cc3)n2)c1`, for which the Potency was 1.84 µM (active).

For `COc1ccc2c(c1)SC(C)CC2=O` (centres undefined), the Potency result is “inactive”.

As for `Cc1cccc(/C=N/NC(=O)CNc2cccc3ccccc23)n1`, the Potency is 13 µM (active).

Consider `O=C(Nc1ccccn1)C1CCN(S(=O)(=O)c2ccccc2)CC1`, for which the Potency result was “inactive”.

`CC1(C)OC2CC3C4CCC5=CC(=O)CCC5(C)C4(F)C(O)CC3(C)[C@]2(C(=O)CCl)O1` (some centres undefined): the Potency entry is “inactive”.

In the case of `COCCN1C(=O)N[C@@H](c2ccccc2)C(C(=O)OC)=C1C`, the Potency result was “inactive”.

For the compound `CN(CC(=O)NCCc1ccccc1)S(=O)(=O)c1cnc[nH]1`, the Potency entry was “inactive”.

Turning to `Cc1ccc(S(=O)(=O)N(CC(=O)NCc2ccco2)c2ccccc2C)cc1`, the Potency result was “inactive”.

For the compound `O=C(c1ccc(O)cc1)c1ccc(C(=O)O)c(C(=O)O)c1`, the Potency entry was “inactive”.

Consider `CCN(CC)C(=O)CCC(=O)Nc1ccc(C(=O)OC)cc1`, for which the Potency result was “inactive”.

With `CC(C)(C)OC(=O)N1CCC(NC(=O)c2[nH]cnc2C(=O)N[C@@H](Cc2ccccc2)C(=O)OCc2ccccc2)CC1`, the Potency is 13 µM (active).

With `COc1ccc(C2CC(c3cccs3)Nc3nnnn32)cc1` (centres undefined), the Potency result is “inactive”.

As for `CC1=C(C(=O)N2CCOCC2)CC(CC(=O)NCc2cccc3ccccc23)C(=O)N1CCC1=CCCCC1` (centres undefined), the Potency result is “inactive”.

For the compound `O=C(CCCN1C(=O)/C(=C/c2ccccc2)SC1=S)Nc1ccc(O)cc1`, the Potency entry was “inactive”.

For the compound `CC(NC(=O)c1ccc(S(=O)(=O)Nc2ccccc2)cc1)c1ccc(S(N)(=O)=O)cc1` (centres undefined), the Potency result is “inactive”.

These data come from PubChem BioAssay AID686978 (National Center for Advancing Translational Sciences (NCATS), 2013).
